Data taken from PubChem BioAssay.
Calls of active or inactive are those of the source.

Columns and labels:
[1] = binders of probe aFSTL3 on microarray, primary screen, stem cell growth factor project, biochemical, small-molecule microarray, fluorescence 635/667 (AID 1064); conditions: higher = more signal;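 further: measures binding of the biotinylated anti-FSTL3 antibody to printed compounds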
[2] = binders from COS7 lysate, DM2A8 probe, primary screen, torsin A project, cell lysate, small-molecule microarray, fluorescence 635/667 (AID 1065); conditions: higher = more signal, COS7 lysate expressing mutant human TOR1A
[3] = binders of probe aFGF2 on microarray, primary screen, stem cell growth factor project, biochemical, small-molecule microarray, fluorescence 635/667 (AID 1067); conditions: higher = more signal;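 further: measures binding of biotinylated aFGF2 protein to printed compounds on slides; z-score merges feature fluorescence and signal-to-noise across triplicate slides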
[4] = binders of probe aFGF10 on microarray, primary screen, stem cell growth factor project, biochemical, small-molecule microarray, fluorescence 635/667 (AID 1071); conditions: higher = more signal;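 further: score merges 667 nm spot intensity and signal to noise from triplicate slides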
[5] = target: Neurogenic locus notch homolog protein 2 (Homo sapiens) (UniProt Q04721); assay: Notch2 binders on small-molecule microarrays, primary screen, biochemical, small-molecule microarray, 635 nm fluorescence, stem cell growth factors (AID 1073); conditions: Notch2 binding, higher = more signal
[6] = target: Pro-neuregulin-1, membrane-bound isoform (Homo sapiens) (UniProt Q02297); assay: NRG1 binders on small-molecule microarrays, primary screen, psychiatric disease protein project, biochemical, small-molecule microarray, fluorescence 635/667 (AID 1075); conditions: NRG1 binding, 635 nm fluorescence, higher = more signal;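 further: score combines 667 nm spot fluorescence with signal to noise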
[7] = tested on: Neuregulin-1 EGF-like domain; assay: binders of neuregulin-1 EGF-like domain, primary screen, biochemical, small-molecule microarray, 635 nm fluorescence (AID 1081); conditions: small-molecule microarray binding, higher = more signal;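 further: binding of the protein to compounds printed on small-molecule microarray slides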
[8] = FRG1 promoter luciferase signal modulators, primary screen, FRG1 inhibition for FSHD, cell-based, C2C12 myotubes, firefly/Renilla luciferase, luminescence (AID 1084); conditions: higher = more signal, called active from +8 up or from −8 down
[9] = binders of probe aFST on microarray, primary screen, stem cell growth factor project, biochemical, small-molecule microarray, fluorescence 635/667 (AID 1086); conditions: higher = more signal;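 further: score merges 667 nm fluorescence with signal-to-noise of each printed compound spot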
[10] = binders of probe aHhip on microarray, primary screen, stem cell growth factor project, biochemical, small-molecule microarray, fluorescence 635/667 (AID 1087); conditions: higher = more signal;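 further: score merges spot fluorescence at 667nm with spot signal to noise ratio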

Sequence of Pro-neuregulin-1, membrane-bound isoform (Homo sapiens) (Q02297 whole entry, looked up, the tested form may be a part, canonical isoform): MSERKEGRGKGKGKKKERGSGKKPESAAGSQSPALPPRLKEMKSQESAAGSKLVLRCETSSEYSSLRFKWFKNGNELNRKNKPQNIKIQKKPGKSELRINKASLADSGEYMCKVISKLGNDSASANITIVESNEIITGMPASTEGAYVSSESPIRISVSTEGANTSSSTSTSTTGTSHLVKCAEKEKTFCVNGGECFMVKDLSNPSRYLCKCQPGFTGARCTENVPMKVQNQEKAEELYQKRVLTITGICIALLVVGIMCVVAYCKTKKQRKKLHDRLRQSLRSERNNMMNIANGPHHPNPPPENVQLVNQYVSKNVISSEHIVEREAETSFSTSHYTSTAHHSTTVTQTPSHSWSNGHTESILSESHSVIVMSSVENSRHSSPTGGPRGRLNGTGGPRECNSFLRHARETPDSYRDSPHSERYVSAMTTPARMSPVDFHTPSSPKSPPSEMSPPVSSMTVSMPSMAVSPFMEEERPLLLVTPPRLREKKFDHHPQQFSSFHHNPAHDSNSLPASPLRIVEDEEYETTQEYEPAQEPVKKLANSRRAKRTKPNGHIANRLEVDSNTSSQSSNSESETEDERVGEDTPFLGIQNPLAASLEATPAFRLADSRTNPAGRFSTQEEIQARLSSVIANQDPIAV
Sequence of Neurogenic locus notch homolog protein 2 (Homo sapiens) (Q04721 whole entry, looked up, canonical isoform): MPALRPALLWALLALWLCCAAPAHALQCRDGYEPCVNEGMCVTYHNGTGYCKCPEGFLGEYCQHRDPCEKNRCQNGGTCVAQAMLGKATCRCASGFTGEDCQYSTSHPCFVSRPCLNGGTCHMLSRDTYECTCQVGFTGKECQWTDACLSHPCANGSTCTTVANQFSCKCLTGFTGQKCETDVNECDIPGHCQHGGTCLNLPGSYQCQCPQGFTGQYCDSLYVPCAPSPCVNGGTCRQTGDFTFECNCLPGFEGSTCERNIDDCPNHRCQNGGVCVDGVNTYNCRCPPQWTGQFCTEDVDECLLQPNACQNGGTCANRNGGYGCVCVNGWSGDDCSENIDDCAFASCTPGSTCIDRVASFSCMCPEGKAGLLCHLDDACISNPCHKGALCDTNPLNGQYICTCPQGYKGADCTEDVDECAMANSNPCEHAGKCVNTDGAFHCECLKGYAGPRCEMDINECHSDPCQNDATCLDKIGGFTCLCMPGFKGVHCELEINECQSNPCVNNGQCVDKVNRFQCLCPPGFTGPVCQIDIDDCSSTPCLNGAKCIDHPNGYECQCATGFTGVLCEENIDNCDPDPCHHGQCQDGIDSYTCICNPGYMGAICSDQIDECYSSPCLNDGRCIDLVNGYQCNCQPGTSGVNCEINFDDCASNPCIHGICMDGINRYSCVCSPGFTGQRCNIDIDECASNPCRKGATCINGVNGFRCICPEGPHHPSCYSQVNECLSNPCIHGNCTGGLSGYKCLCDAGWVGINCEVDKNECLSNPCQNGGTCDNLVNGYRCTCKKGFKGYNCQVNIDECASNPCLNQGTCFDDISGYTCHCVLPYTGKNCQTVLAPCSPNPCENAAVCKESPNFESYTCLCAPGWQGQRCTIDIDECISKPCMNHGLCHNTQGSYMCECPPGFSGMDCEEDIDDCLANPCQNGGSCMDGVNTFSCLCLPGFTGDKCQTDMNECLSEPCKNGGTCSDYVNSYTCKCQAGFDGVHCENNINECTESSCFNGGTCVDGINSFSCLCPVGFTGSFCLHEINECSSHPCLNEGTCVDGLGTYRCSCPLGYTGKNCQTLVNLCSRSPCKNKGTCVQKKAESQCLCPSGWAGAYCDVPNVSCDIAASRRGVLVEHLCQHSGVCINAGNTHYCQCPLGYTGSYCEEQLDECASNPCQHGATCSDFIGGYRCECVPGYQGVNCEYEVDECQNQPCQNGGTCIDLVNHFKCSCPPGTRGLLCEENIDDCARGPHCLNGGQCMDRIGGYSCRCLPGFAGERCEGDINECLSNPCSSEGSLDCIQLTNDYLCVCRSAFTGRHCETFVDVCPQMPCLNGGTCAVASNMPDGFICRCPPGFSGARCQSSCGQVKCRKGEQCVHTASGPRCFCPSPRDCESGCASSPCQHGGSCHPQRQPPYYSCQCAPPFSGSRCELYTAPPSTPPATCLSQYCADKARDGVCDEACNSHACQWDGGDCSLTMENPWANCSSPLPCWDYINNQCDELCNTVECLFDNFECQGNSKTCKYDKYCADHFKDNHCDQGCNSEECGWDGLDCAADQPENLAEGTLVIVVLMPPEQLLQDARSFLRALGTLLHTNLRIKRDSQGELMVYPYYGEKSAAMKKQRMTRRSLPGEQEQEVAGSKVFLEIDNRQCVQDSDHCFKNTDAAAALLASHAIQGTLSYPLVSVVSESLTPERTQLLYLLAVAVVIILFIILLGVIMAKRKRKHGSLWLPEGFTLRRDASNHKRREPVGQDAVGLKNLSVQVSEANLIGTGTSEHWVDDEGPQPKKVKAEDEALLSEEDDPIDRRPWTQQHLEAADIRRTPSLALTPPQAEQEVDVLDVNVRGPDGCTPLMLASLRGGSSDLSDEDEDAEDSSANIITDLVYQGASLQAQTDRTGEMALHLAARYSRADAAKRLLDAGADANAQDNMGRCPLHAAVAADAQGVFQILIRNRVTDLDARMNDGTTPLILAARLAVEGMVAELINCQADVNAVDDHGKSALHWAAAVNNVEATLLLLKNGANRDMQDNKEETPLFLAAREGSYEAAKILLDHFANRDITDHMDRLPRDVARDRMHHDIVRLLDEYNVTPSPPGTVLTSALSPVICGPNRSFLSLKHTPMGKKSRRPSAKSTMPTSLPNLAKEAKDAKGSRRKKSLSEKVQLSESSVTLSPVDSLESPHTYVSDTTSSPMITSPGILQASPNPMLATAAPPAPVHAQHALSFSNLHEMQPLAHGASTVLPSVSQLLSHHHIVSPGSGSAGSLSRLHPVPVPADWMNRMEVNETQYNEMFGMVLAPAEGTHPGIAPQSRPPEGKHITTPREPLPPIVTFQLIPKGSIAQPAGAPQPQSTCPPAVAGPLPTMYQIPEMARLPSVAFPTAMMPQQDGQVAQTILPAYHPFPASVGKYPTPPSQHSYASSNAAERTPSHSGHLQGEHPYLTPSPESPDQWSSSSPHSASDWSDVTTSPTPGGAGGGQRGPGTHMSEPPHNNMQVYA

Structure (SMILES)	composite z-score [1]	composite z-score [2]	composite z-score [3]	composite z-score [4]	composite z-score [5]	composite z-score [6]	composite z-score [7]	z-score [8]	composite z-score [9]	composite z-score [10]
O=C1O[C@@H](c2ccccc2)[C@@H](c2ccccc2)N2[C@@H](c3ccccc3OCCO)[C@]3(C(=O)Nc4ccc(C#CC5=CCCCC5)cc43)[C@@H](C(=O)N3CCCCCCC3)[C@H]12	3.71	2.23	0.978	1.14	1.65	2.07	1.07	-0.27 (inactive)	3.59	3.84
COc1ccc([C@H]2OC[C@@H]3C[C@@H](Cc4ccccc4)C(=O)N32)cc1	-0.446	0.466	0.0216	0.526	0.426	-0.103	1.11	-3.02 (inactive)	0.357	0.115
C=CCNC(=O)[C@@H]1[C@H]2C(=O)O[C@H](c3ccccc3)[C@H](c3ccccc3)N2[C@H](c2ccc(O)cc2)[C@@]12C(=O)N(C(=O)OCCOC)c1ccc(C#CCNC(N)=O)cc12	0.2	0.383	0.0793	0.714	0.211	1.22	0.955	-0.989 (inactive)	1.15	-0.311
C[N+](C)(C)CCCC[C@@H]1NC(=O)[C@H]2C[C@@H](C(=O)NCCCCCCNC(=O)CS)[C@@H](c3cccc(OCCO)c3)N2C1=O	0.227	0.0439	-0.172	-0.83	-1.34	-0.861	0.439	0.816 (inactive)	-0.948	-0.261
COC(=O)[C@@]1(Cc2ccccc2)[C@H]2c3cc(C(=O)N(C)C)n(Cc4ccsc4Br)c3C[C@H]2CN1C(=O)c1ccccc1	0.102	0.106	0.215	0.746	1.61	0.823	1.12	0.332 (inactive)	1.67	-0.113
CCCC#C[Si](O[C@H](CC)c1cn(Cc2cccc(Cl)c2)nn1)(C(C)C)C(C)C	-0.468	-0.139	-0.0865	0.85	0.831	-0.0184	1.15	0.414 (inactive)	0.0751	-0.137
O=C(c1ccccc1)N1Cc2ccccc2C[C@@]2(COC(c3ccc(OCCCO)cc3)=N2)C1=O	-0.0932	0.711	0.0292	0.591	1.03	0.0612	1.25	-0.187 (inactive)	0.146	-0.0296
CC1CC/C=C\[C@H]2OC34C=CCN(C(C)(C)C)C(=O)[C@H]3N(C(C)CO)C(=O)[C@@H]4C2C(=O)O1 (stereo not given in full)	0.101	-0.702	-0.128	-0.414	-1.04	-0.486	0.061	-0.486 (inactive)	-0.39	-0.0296
[N-]=[N+]=Nc1ccccc1[C@@H]1OC(c2ccc(OCCCO)cc2)=N[C@]1(CCS(=O)(=O)c1ccccc1)C(N)=O	0.109	-0.0445	0.29	0.829	1.58	1.63	1.23	1.14 (inactive)	2.08	-0.213
CCOC(=O)C[C@H]1[C@H](OC(=O)c2ccc(C(=O)c3ccccc3)cc2)[C@@H](NC(=O)CC(C)C)c2cc(OCCCO)ccc2N1C(=O)c1ccc2ccccc2n1	-0.538	0.154	-0.0715	0.86	1.28	0.621	1.22	-0.291 (inactive)	0.334	-0.137
C=CCC(OC(C)=O)[C@@H]1[C@@H](N(Cc2cccc3ccccc23)C(=O)c2ccc(-c3ccccc3)cc2)c2cc(OCCCO)ccc2N1C(=O)c1ccc2ccccc2c1 (stereo not given in full)	-0.484	0.306	-0.0647	-0.0203	0.104	0.148	0.0031	-0.0039 (inactive)	0.131	0.0722
CCCC=C(CCC)[C@@H](NC(=O)c1cccs1)c1ccc(C(F)(F)F)cc1	0.251	0.654	-0.0515	0.383	1.43	0.393	0.729	2.26 (inactive)	1.46	-0.132
O=C1C2C=CC(C(O)c3cc(C(F)(F)F)cc(C(F)(F)F)c3)N(n3cnnc3)C2C(=O)N1Cc1ccccc1 (stereo not given)	-0.153	0.0607	-0.0628	-0.251	0.203	0.339	-0.159	1.1 (inactive)	0.368	0.144
CC(C)c1ccc(NN2C(C(O)c3ccc(B(O)O)cc3)C=CC3C(=O)N(c4ccccc4)C(=O)C32)cc1 (stereo not given)	0.842	0.0275	0.185	1.13	1.63	1.19	1.15	0.87 (inactive)	1.67	0.0722
C=C(CCCC)C(=O)CC[C@@H](OC(=O)c1ccccc1-c1ccccc1C(=O)O)c1ccc(OCCO)cc1	-0.281	0.358	-0.128	0.826	-0.278	0.529	0.562	-0.109 (inactive)	0.135	0.011
